Bioassay records deposited in PubChem by National Center for Advancing Translational Sciences (NCATS).
USP2a block = blocks human ubiquitin-specific protease USP2a; USP2 core, Ub-CHOP2 coupled fluorogenic reporter, 485/531; AID 463254; 0.01% of 330,000 active; Potency, µM (highest dose often 38.3 µM), usual class: inhibitors
Target sequence (O75604 whole entry, looked up): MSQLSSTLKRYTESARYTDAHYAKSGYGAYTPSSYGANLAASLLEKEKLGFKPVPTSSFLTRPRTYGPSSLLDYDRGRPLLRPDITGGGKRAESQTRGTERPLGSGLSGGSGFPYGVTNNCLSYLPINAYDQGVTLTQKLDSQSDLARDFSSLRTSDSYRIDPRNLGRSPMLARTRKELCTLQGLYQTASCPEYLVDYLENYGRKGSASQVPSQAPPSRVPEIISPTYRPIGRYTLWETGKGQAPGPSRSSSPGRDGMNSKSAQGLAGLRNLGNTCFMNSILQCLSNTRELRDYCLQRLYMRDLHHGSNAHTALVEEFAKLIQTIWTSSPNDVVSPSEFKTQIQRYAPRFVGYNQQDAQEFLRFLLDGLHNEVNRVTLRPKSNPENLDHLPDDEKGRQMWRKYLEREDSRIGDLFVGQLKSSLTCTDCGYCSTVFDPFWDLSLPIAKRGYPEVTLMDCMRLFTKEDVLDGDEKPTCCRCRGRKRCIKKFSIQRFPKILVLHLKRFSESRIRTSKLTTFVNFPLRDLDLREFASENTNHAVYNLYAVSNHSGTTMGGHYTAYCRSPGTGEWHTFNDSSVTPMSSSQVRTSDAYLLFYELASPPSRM
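Deubiquitinase activity read as fluorescence (485/531 nm) after Ub-CHOP2 cleavage activates the enterokinase reporter on its substrate; USP2 core 10nM, Ub-CHOP2 and substrate 25nM each, 30min compound preincubation then 60min RT; data normalized to NEM, curves fitted.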
MmCpn inh = blocks the Methanococcus maripaludis chaperonin Mm-Cpn; purified Mm-Cpn ATPase, ADP Transcreener TR-FRET; 0.031% of 330,000 active; Potency, µM (highest dose often 76.9 µM), usual class: inhibitors; AID 504842; further: nearly all actives have a fitted effect of over 80% in size
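Reaction buffer contained 30 mM Tris pH 7.4, 100 mM KCl, 5 mM MgCl2 and 1 mM DTT. Mm-CPN (25 nM final) hydrolysed 10 uM ATP over 30 min at 37°C; ADP was read by HTRF.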
p53 reactivation = restores transcriptional activity of mutant p53 | Potency, µM (highest dose often 92.2 µM), hits mostly activators | H1299 p53-A138V BP100-luciferase reporter, luminescence, 24 h | 0.063% of 320,000 active; further: nearly all actives have a fitted effect of over 45% in size
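H1299 (p53-null), stable ts p53-A138V + BP100-Luc; 1000 cells/well, Opti-MEM/10% FBS; cpd 4 pt, 1:5; 24 h, 37 deg C, 5% CO2; detection reagent 10 min RT; luminescence.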
ClpP mod = qHTS Assay for Activators of ClpP | ATP-dependent Clp protease proteolytic subunit (Bacillus subtilis (strain 168)), P80244 | purified B. subtilis ClpP, FRET peptide cleavage, 20 min | Potency, µM (titrated, usually from 57.5 µM) | 1.9% of 340,000 active; active means well fitted falling curve with a large enough effect; inconclusive means small, poorly fitted or top-dose-only effect; inactive means no such curve, though single readings can be large or run the other way; further: the source files actives as falling curves though it sought activators and does not explain the sign; nearly all actives have a fitted effect of over 65% in size
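ClpP 10 microg/mL final, pH 8 Tris/KCl buffer with BSA, glycerol, Tween-20; compound pinned in; FRET-FV substrate; RT 20 min; Ex320/Em430; ΔFRET vs ADEP 5.8 microM, DMSO, no enzyme.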
a7 integrin act = activators of alpha7 integrin expression for muscular dystrophy. alpha7betagal myoblasts, beta-gal FDG fluorescence, 48 h. Potency, µM (titrated, usually from 38.3 µM), usual class: activators. 0.064% of 350,000 active; further: nearly all actives have a fitted effect of over 60% in size
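Alpha7betagal+/- myoblasts (passage 13) were plated 16-24 hr, then exposed to compounds (1:260 dilution of DMSO stock) for 48 hours at 37C. After MPER lysis, β-galactosidase reporter activity was read as FDG fluorescence (ex 480/em 540) after 30 minutes.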
Eya2 inh = inhibitors of human Eya2 phosphatase activity; O00167; recombinant Eya2, OMFP fluorescence dephosphorylation (OMFP is methylfluorescein phosphate); Potency, µM (doses to about 76.9 µM), usual class: inhibitors; 0.006% of 330,000 active; AID 488837
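Eya2 (0.2 uM) preincubated 10 min at ambient with compound, then OMFP substrate added at 50 uM; 10 min reaction in 50 mM HEPES pH 7.5, 50 mM NaCl, 5 uM MgCl2, 0.05% BSA, 1 mM DTT. Fluorescence read at Ex 485/Em 525 nm.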
A number is an active result; ! = a repeat was not active. Many of the other results were omitted from the sample, so hits are more common in it than they were. Unless noted, the call rests on the fitted dose curve; in most records, active means well fitted curve in the direction sought with a large enough effect; inconclusive means small, poorly fitted or top-dose-only effect, or another doubt; inactive means no such curve, though single readings can be large; an effect the other way counts as inactive or inconclusive.

`Cc1ccc(Nc2nc3ccccc3[nH]2)nc1` gave USP2a block inactive, MmCpn inh inactive, p53 reactivation inconclusive, ClpP mod 35.5µM, a7 integrin act inactive and Eya2 inh inactive.
O=C1c2ccccc2NC(c2ccccn2)N1c1ccccc1F (centres undefined) was read as USP2a block inactive, MmCpn inh inactive, p53 reactivation inactive, ClpP mod 32µM, a7 integrin act inactive and Eya2 inh inactive.
Nc1ccc2c(c1)C=C/C2=C\c1ccccc1 was read as ClpP mod inactive.
O=C(NC1CC1)c1ccc2nc(-c3ccco3)c(-c3ccco3)nc2c1 was read as ClpP mod inactive.
For Clc1ccc(CCNc2ncnc3c2c(-c2ccccc2)cn3-c2ccccc2)cc1 the results were ClpP mod 20µM.
For Cn1c(C(=O)NCc2ccco2)cc2c(=O)[nH]c3ccccc3c21 the results were USP2a block inactive, MmCpn inh inactive, p53 reactivation inactive, ClpP mod 28µM, a7 integrin act inactive and Eya2 inh inactive.
`COc1ccc(-c2nn(-c3ccccc3)cc2C(=O)Nc2ccc(C(=O)O)cc2)cc1OC` gave USP2a block inactive, MmCpn inh inactive, p53 reactivation inactive, a7 integrin act inactive and Eya2 inh inactive.
For CC1C(=O)N2CCCc3cc(S(=O)(=O)Nc4ccccc4C(N)=O)cc1c32 (centres undefined) the results were USP2a block inactive, MmCpn inh inactive, p53 reactivation inactive, ClpP mod 32µM, a7 integrin act inactive and Eya2 inh inactive.
Screening O=S1(=O)CCOC[C@H](c2ccccc2)N1Cc1ccc(Cl)cc1Cl returned ClpP mod inactive.
For CCCCC(=O)N1CC(=O)Nc2ccc(F)cc2C1c1ccc(F)cc1 (centres undefined) the results were USP2a block inactive, MmCpn inh inactive, p53 reactivation inactive, ClpP mod 20µM!, a7 integrin act inactive and Eya2 inh inactive.
O=C(N/N=C/C(Cl)=C\c1ccccc1)c1cnccn1 was read as USP2a block inactive, MmCpn inh inactive, p53 reactivation 13µM, ClpP mod inactive, a7 integrin act inactive and Eya2 inh inactive.
C[C@H](CO)N1C[C@H](C)[C@@H](CN(C)C(=O)Nc2ccc(C(F)(F)F)cc2)Oc2c(cccc2N(C)C)C1=O was read as USP2a block inactive, MmCpn inh 4µM, p53 reactivation inactive, ClpP mod inactive, a7 integrin act inactive and Eya2 inh inactive.
Screening COc1cc(-c2nnc(-c3ccccc3)o2)cc(OC)c1OC returned USP2a block inactive, MmCpn inh inactive, p53 reactivation inactive, ClpP mod inconclusive, a7 integrin act inactive and Eya2 inh inactive.
For FC(F)(F)c1nnc2c(Sc3ccc(Cl)cc3)nc3ccccc3n12 the results were USP2a block inactive, MmCpn inh inactive, p53 reactivation inactive, ClpP mod inactive, a7 integrin act inactive and Eya2 inh inactive.
For N=C(N)SCc1nc2ccccc2c(=O)n1-c1ccccc1Cl the results were USP2a block inactive, MmCpn inh inactive, p53 reactivation inconclusive, ClpP mod inconclusive, a7 integrin act inactive and Eya2 inh inactive.
For COC(=O)c1ccc(-n2nnc(-c3nsc(NC(=O)c4ccc(Cl)cc4)n3)c2C)cc1 the results were ClpP mod inactive.
For CCOC(=O)C(=CNc1ccc(N2CCCCC2)c(S(=O)(=O)Nc2ccccc2OC)c1)C(=O)OCC the results were ClpP mod 17.8µM and a7 integrin act inactive.
Screening O=C(O)c1cc(N2C(=O)C3CC=CCC3C2=O)ccc1NCc1cccnc1 (centres undefined) returned USP2a block inactive, MmCpn inh inactive, p53 reactivation inactive, ClpP mod 32µM, a7 integrin act inactive and Eya2 inh inactive.
Screening CN1CCCCc2c1nc1c(c2N)CCCC1 returned USP2a block inactive, MmCpn inh inactive, p53 reactivation inactive, ClpP mod 25µM, a7 integrin act inactive and Eya2 inh inactive.
Clc1ccc(Nc2nc(NCc3ccco3)nc3nccnc23)cc1 was read as ClpP mod inactive.
`Brc1cccc[n+]1Cc1ccc(C[n+]2ccccc2Br)cc1` gave ClpP mod inactive.
`CCOc1ccc(Nc2oc(/C=C/c3cccc(OC)c3)nc2C#N)cc1` gave ClpP mod inactive.
O=C(CCSc1nnc2ccccn12)Nc1ccc(F)cc1 was read as USP2a block inactive, MmCpn inh inactive, p53 reactivation inactive, ClpP mod 28.2µM, a7 integrin act inactive and Eya2 inh inactive.
For COc1ccc(S(=O)(=O)N(CC(=O)O)c2ccccn2)cc1 the results were USP2a block inactive, MmCpn inh inactive, p53 reactivation inactive, ClpP mod inactive, a7 integrin act inactive and Eya2 inh inactive.
COc1ccccc1NC(=S)N/N=C1\CC(C)(C)Oc2ccc(O)cc21 was read as USP2a block inactive, MmCpn inh inactive, p53 reactivation inactive, ClpP mod 25µM, a7 integrin act inactive and Eya2 inh inactive.
Screening CCOC(=O)c1cc2c(=O)n3ccccc3nc2n(Cc2ccco2)c1=NC(=O)c1ccc(C)c(C)c1 returned ClpP mod inactive.
COc1ccc(N2CCN(C(=O)CCc3ccc(S(=O)(=O)NCC(C)C)cc3)CC2)cc1 was read as USP2a block inactive, MmCpn inh inactive, p53 reactivation inactive, ClpP mod 25µM, a7 integrin act inactive and Eya2 inh inactive.
CC(=O)Nc1sc2c(c1C#N)CCC(C)C2 (centres undefined) was read as USP2a block inactive, MmCpn inh inactive, p53 reactivation inactive, a7 integrin act inactive and Eya2 inh inactive.
CC(C)OC(=O)c1c(NC(=O)c2ccco2)sc2c1CCCCC2 was read as USP2a block inactive, MmCpn inh inactive, p53 reactivation inactive, ClpP mod 28µM, a7 integrin act inactive and Eya2 inh inactive.
`COc1ccc(CNc2nc3nc(C)c(Cl)c(C)n3n2)cc1` gave USP2a block inactive, MmCpn inh inactive, p53 reactivation inactive, a7 integrin act inactive and Eya2 inh inactive.
Screening COc1cccc(/C=N/Nc2nc3ccccc3n3cnnc23)c1O returned USP2a block inactive, MmCpn inh inactive, p53 reactivation 32µM, ClpP mod inactive, a7 integrin act inactive and Eya2 inh inactive.
For COc1ccc(-c2oc3ncn4nc(COc5c(C)cccc5C)nc4c3c2-c2ccc(OC)cc2)cc1 the results were ClpP mod inactive.
COC(=O)CSc1nc(-c2cccs2)ccc1C#N was read as USP2a block inactive, MmCpn inh inactive, p53 reactivation inconclusive, ClpP mod 6.31µM, a7 integrin act inactive and Eya2 inh inactive.
For O=C(CN1Cc2ccccc2C1=O)Nc1cc(F)ccc1F the results were ClpP mod inactive.
